Data on 5 molecules can be found in PubChem BioAssay.

Several values for one entry are separate records, joined by “and”; a condition that tells them apart may be missing. Equal values may be shown once. For some assays here: Entries with a potency or affinity are not part of this list. Activity calls are given as the source filed them. Cut-off read from the data, not from the text of the source, unless noted: active = parasite load remaining mostly below about 12% (no sharp cut-off); inactive = mostly above about 10%.

The nature of assay [1]: blockers of polyQ-driven CASP3 activation – cell-based (AID 1583). The following applies: polyglutamine-induced caspase-3 activation, cell assay; stronger effect = higher value;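 tested at 10 µM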.
The nature of assay [2]: yeast 75Q aggregation reduction – 75Q-TubU reporter (AID 1593). Conditions: Yeast 75Q polyglutamine aggregation reporter.
The nature of assay [3]: restoration of touch response, mutant HTT neurons – whole organism, C. elegans mechanosensory neurons, N-terminal huntingtin (AID 1599). The following applies: C. elegans polyQ-huntingtin mechanosensory neurons, stronger effect = higher value.
A short description of assay [4]: blockers of cytochrome c efflux from mitochondria – biochemical, purified mitochondria (AID 1603).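 Note: mouse liver mitochondria challenged with calcium chloride; signal normalized to the plate average as 100%.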 The following applies: stronger effect = lower value.
Assay [5] is described as follows: polyglutamine aggregate formation blockers (AID 1604). Conditions: polyglutamine-induced protein aggregation inhibition assay; stronger effect = higher value; tested at 2.5 µM.
A short description of assay [6]: glutamate transport activators, MN-1 cells, MN-1 cell line (AID 1612).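 Note: tested at 1 µM final; 0% = mean of DMSO vehicle wells on each plate; positive means more glutamate uptake than control and negative means less.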 The following applies: MN-1 motor neuron cells, stronger effect = higher value.
Assay [7] in a line: 75Q-TubH aggregate inhibition, S. cerevisiae, yeast (AID 1616). Conditions: S. cerevisiae 75Q-TubH polyglutamine aggregation suppression; stronger effect = higher value.
Assay [8] can be described thus: P. berghei load reduction in hepatocytes – cell-based, HepG2, luciferase luminescence, HepG2 viability, primary screen (AID 624349).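 Note: 100% = mean of DMSO negative control wells on the same plate.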 The following applies: P. berghei liver stage in HepG2, luciferase luminescence, concentration not given here; parasite load remaining: stronger effect = lower value; viability: measured here: HepG2 viability without parasites.
Assay [9] can be described thus: EMT-state selective cytotoxicity in co-culture – imaging, PC-3E GFP, TEM4-18 mCherry, primary screen (AID 1345086;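 active = compounds killing one labelled cell type while sparing the other, by normalised counts and ratio limits, not self-fluorescent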;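 for all read-outs here: cells exposed to compound for 72 h before imaging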;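 for red/green cell ratio (normalised): normalised mesenchymal count divided by normalised epithelial count so high means epithelial killing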). Conditions: PC-3E GFP / TEM4-18 mCherry co-culture, imaging cell counts, at 1 µM; for red/green cell ratio (normalised): actives lie on both sides, counts scaled to control wells, 1 = unselective.
Assay [10] can be described thus: viability loss with induced miR-34 in A549 – imaging, A549 dox-inducible miR-34, nuclei and caspase counts, primary screen (AID 1347080;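 active = compounds whose cell count with miR-34 switched on is under 0.7 times the count with it off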). The following applies: A549 miR-34 inducible, Hoechst nuclei count, 48 h.
Assay [11] is described as follows: GFP-Q80 aggregate reduction, neuronal-like cells, cell-based, NGF-treated PC12, GFPQ80 (AID 1614).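 Note: lower means fewer inclusions and 0 means no inclusions at all.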 Conditions: PC12 NGF-treated GFP-polyQ80 inclusion reduction.
The mark [12] stands for this setting: measured here: epithelial PC-3E GFP cell survival.
The mark [13] stands for this setting: measured here: mesenchymal TEM4-18 mCherry cell survival.
The mark [14] stands for this setting: stronger effect = lower value, cell number ratio, induced over uninduced.
[15] abbreviates: measured here: relative caspase fold change +Dox/-Dox.
Setting [16] is: measured here: total cells with miR-34 induction, stronger effect = lower value.
[17] abbreviates: measured here: total cells without miR-34 induction.

One may read the inhibition as the change of the read-out against control, counted positive when it falls. As a reminder, the viability is a read-out of living cells in per cent, often relative to untreated cells.

In the case of `CCCCC(=O)O[C@H]1CCC2C3CCc4cc(O)ccc4C3CC[C@@]21C` (stereo partly drawn), in assay [1], the inhibition came out at 15.8%. For the same molecule, the score in assay [2] is -2.02. Further, the rescue above control in assay [3] worked out at 17.4. Besides, in [4], the cytochrome c release ratio is 1.02. The inhibition of aggregation in assay [5] came to 26.4%. Moreover, the glutamate uptake change in [6] came to 19.7%. The aggregation suppression score in [7] is 0.271. Besides, the parasite load remaining in assay [8] is 83% (inactive) and 44.1% (inactive). In addition, the viability in assay [8] is 74.5% and 87.8%. In addition, the red/green cell ratio (normalised) in assay [9] is 0.95 (inactive). Besides, the normalised cell number in [9] (setting [12]) amounted to 0.89; in [9] (setting [13]), 0.84. Further, the fold change in assay [10] (setting [14]) is 0.938 (inactive); in assay [10] (setting [15]), 1.71. Besides, the cell count is 10200 in assay [10] (setting [16]) and 10900 in assay [10] (setting [17]).
Consider `O=C(O)CCCCC1SCC2NC(=O)NC21` (stereo not drawn), for which, in assay [1], the inhibition is 27.9%. The molecule also had a score in assay [2] of 1.08. In [3], this molecule had a rescue above control of 4.79. Moreover, the cytochrome c release ratio in assay [4] is 0.89. Besides, the inhibition of aggregation in assay [5] turned out to be 0%. In addition, the glutamate uptake change in assay [6] was -4.28%. This molecule registered an inclusion score in assay [11] of 2. For the same molecule, the aggregation suppression score in [7] was found to be 1.3. The parasite load remaining in assay [8] is 40.6% (inactive) and 36.1% (inactive). Further, in assay [8], the viability is 78% and 88.2%. In addition, in [9], the red/green cell ratio (normalised) was 1.21 (inactive). Besides, the normalised cell number in assay [9] (setting [12]) came to 1.02; in [9] (setting [13]) it was 1.23. Besides, the fold change in assay [10] (setting [14]) was 0.892 (inactive); in [10] (setting [15]) it was 3.76. Moreover, the cell count worked out at 12200 in assay [10] (setting [16]) and 13700 in [10] (setting [17]).
As for `C#C[C@]1(O)CCC2C3CCC4=CC(=O)CC[C@@H]4C3CC[C@@]21C` (stereo partly drawn), the inhibition in assay [1] is -3.25%. Further, the score in [2] was found to be 0.94. The rescue above control in assay [3] is 10.4. Besides, in [4], the cytochrome c release ratio came out at 1.47. Besides, the inhibition of aggregation in [5] was found to be 89.7%. The glutamate uptake change in assay [6] is -5.05%. In assay [11], this molecule gave an inclusion score of 2. In assay [7], the aggregation suppression score worked out at 0.524. In addition, in assay [8], the parasite load remaining is 118% (inactive) and 51.8% (inactive). Moreover, the viability in assay [8] is 71.2% and 90%. The red/green cell ratio (normalised) in [9] is 0.86 (inactive). For the same molecule, the normalised cell number amounted to 1.29 in assay [9] (setting [12]) and 1.11 in assay [9] (setting [13]). The fold change in [10] (setting [14]) was 0.914 (inactive); in [10] (setting [15]), 1.55. Moreover, the cell count in assay [10] (setting [16]) came to 10400; in [10] (setting [17]) it was 11300.
`C[C@H]1O[C@@H](O[C@H]2[C@@H](O)C[C@H](O[C@H]3[C@@H](O)C[C@H](O[C@H]4CC[C@]5(C)C6C[C@@H](O)[C@]7(C)[C@@H](C8=CC(=O)OC8)CC[C@]7(O)C6CC[C@@H]5C4)O[C@@H]3C)O[C@@H]2C)C[C@H](O)[C@@H]1O` (stereo partly drawn): the inhibition in [1] came to 80%. The score in assay [2] stood at 1.17. Also, the rescue above control in assay [3] came out at 0. The cytochrome c release ratio in assay [4] amounted to 0.9. In addition, in [5], the inhibition of aggregation is 88.9%. Further, the glutamate uptake change in assay [6] is -3.95%. Also, in [11], the inclusion score was 1.5. In assay [7], the aggregation suppression score came to 1.34. The parasite load remaining in assay [8] was 1.4% (inactive) and 1.3% (inactive). Also, in assay [8], the viability was 36.1% and 54.9%. Also, the red/green cell ratio (normalised) in [9] was 0.68 (inactive). In addition, the normalised cell number in assay [9] (setting [12]) was 1.14; in [9] (setting [13]), 0.77. Moreover, the fold change in [10] (setting [14]) was 0.434 (active); in assay [10] (setting [15]), 2.23. Also, the cell count in assay [10] (setting [16]) is 193; in assay [10] (setting [17]) it was 445.
For `C[C@]12CCC3c4ccc(O)cc4CCC3C1CC[C@@H]2OC(=O)CCC1CCCC1` (stereo partly drawn), in assay [1], the inhibition came out at 30.9%. In addition, the score in [2] was -0.35. This molecule also showed a rescue above control in assay [3] of -0.57. The cytochrome c release ratio in assay [4] came out at 0.97. Also, in assay [5], the inhibition of aggregation was 94.4%. Besides, in [6], the glutamate uptake change is -6.63%. The aggregation suppression score in assay [7] was determined as 0.396. The parasite load remaining in [8] is 77.3% (inactive) and 37.9% (inactive). The viability in assay [8] was 74.2% and 90.6%. Also, the red/green cell ratio (normalised) in [9] is 1.54 (inactive). Also, the normalised cell number in assay [9] (setting [12]) is 0.83; in [9] (setting [13]), 1.27. Further, the fold change is 1 (inactive) in assay [10] (setting [14]) and 1.31 in assay [10] (setting [15]). Also, the cell count in [10] (setting [16]) and in assay [10] (setting [17]) was 11300 in each case.
